Results on five compounds are retold here after PubChem BioAssay.

SMILES strings stand for the structures. Inconclusive results are not listed. Activity calls are given as the source filed them.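 Rule for the calls, unless noted: active = GFP response, as percent of the DMSO control, above the screen-wide mean plus 3 SD, about 139; inconclusive = no response measured because the compound's own fluorescence interfered; inactive = the rest.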

The nature of experiment [1]: rapamycin-like changes in RPL19A-GFP expression – cell-based, S. cerevisiae, multiplex flow cytometry, primary screen (AID 1862; in the data active = percent of DMSO control GFP below about 86%;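 note: lower values mimic rapamycin by blocking the RPL19A rise seen in DMSO cells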). The following applies: S. cerevisiae RPL19A-GFP strain, flow cytometry fluorescence, 3 h; at 10 µM; stronger effect = lower value.
Experiment [2] can be described thus: TOR pathway GLN3 branch reporter MEP2-GFP changes – S. cerevisiae, multiplex flow cytometry, primary screen (AID 1867).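 Note: median GFP channel fluorescence of barcode-gated MEP2-GFP cells measured by flow cytometry.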 The following applies: S. cerevisiae MEP2-GFP strain, 3 h, at 10 µM, stronger effect = higher value, 100% means same as DMSO wells. For orientation: Flow cytometry measures light scatter and fluorescence of single cells or particles in a stream.
Experiment [3] can be described thus: TOR pathway RTG branch CIT2 reporter changes – S. cerevisiae, GFP fusion, multiplex flow cytometry, primary screen (AID 1870;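 active = percent response above a set limit, the screen-wide mean plus 3 SD, cut at about 130% in these data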;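 note: barcoded CIT2-GFP strain pooled with four other GFP strains with rapamycin as positive control; median GFP fluorescence per well over plate mean of DMSO wells so 100% = DMSO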). The following applies: S. cerevisiae CIT2-GFP expression, 3 h, at 10 µM, stronger effect = higher value.
The nature of experiment [4]: TOR pathway LAP4-GFP level changes – S. cerevisiae, multiplex flow cytometry, primary screen (AID 1873;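 active = GFP signal, as percent of the solvent control, above the screen mean plus 3 SD, about 149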). The following applies: S. cerevisiae LAP4-GFP expression, 3 h, at 10 µM, stronger effect = higher value.
A short description of experiment [5]: yeast AGP1-GFP level changes, GLN3 branch – cell-based, multiplex flow cytometry, S. cerevisiae, primary screen (AID 1887;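 active = GFP signal above the screen-wide mean plus 3 SD, that is over about 124.5% of the solvent control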;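 note: AGP1-GFP fusion strain of S. cerevisiae within a five-strain barcoded multiplex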). The following applies: 3 h, at 10 µM, stronger effect = higher value.
Experiment [6] is described as follows: reduced mouse 2C T cell binding to pMHC/ICAM-1 vesicles – MLPCN validation set, flow cytometry, LFA-1/ICAM-1 modulator project, pilot screen (AID 2523;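 active = response below a set limit, under 55% cells CD8-positive and vesicle-bound, and CD8 cells' 90th-percentile brightness under 279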;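 for vesicle binding response: mean PE anti-B7-1 fluorescence of CD8+ cells relative to row control; 100% = QL9-loaded vesicles with DMSO vehicle in the same plate row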). The following applies: 2C mouse CD8+ T cells, at 7 µM, stronger effect = lower value; double positive events: measured here: CD8+/vesicle+ event percentage.
The target of experiment [7] is Integrin beta-1 (Homo sapiens) + Integrin alpha-4 (Homo sapiens) (UniProt P13612+P05556). In words: alpha4beta1 integrin LIBS antibody binding reduction – U937 cells, HUTS-21 mAb, flow cytometry, validation set, VLA-4 allosteric modulator project, pilot screen (AID 2674;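 active = inhibition above 50%, about 3 SD of the validation set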;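 note: antibody binding induced by the VLA-4 ligand LDV present at three times its Kd; 0% = LDV ligand with antibody and no compound and 100% = antibody without LDV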). The following applies: HUTS-21 LIBS mAb binding, at 6.7 µM, stronger effect = higher value, binding induced by LDV ligand.

Experiment [8] can be described thus: calorie-restriction mimetic ROS inhibitors, yeast – validation compound set, pilot screen (AID 2706;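 active = superoxide response below 65% of plate, a cut near 3 SD across the whole screen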;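 note: yeast exposed to compound for one week at 30 degrees C before staining; 100% = mean of all compound wells on the same plate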). The following applies: S. cerevisiae aging, superoxide DHE fluorescence; at 10 µM; stronger effect = lower value.
Experiment [9] addresses Beta-adrenergic receptor kinase 1 (Homo sapiens) (UniProt P25098). Description: GRK2 binders displacing RNA aptamer, biochemical, validation, human GRK2, bead flow cytometry (AID 488806;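 active = aptamer binding inhibition above 30%, about 3 SD of noise from non-fluorescent compounds; inactive = inhibition at or below 30%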). The following applies: bead-bound GRK2, FAM-aptamer displacement, at 10 µM, stronger effect = higher value.
Experiment [10] concerns the target Beta-2 adrenergic receptor (Homo sapiens) (UniProt P07550). Description: agonist-induced loss of surface beta2AR – cell-based, FAP fluorogen, flow cytometry, validation set, pilot screen (AID 504459;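 active = percent response above 42, roughly 3 SD of non-fluorescent test compounds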;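 note: agonist-driven loss of surface beta2AR via internalization measured by FAP dye flow cytometry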). The following applies: Am2.2-beta2AR cells, at 10 µM, stronger effect = higher value.
Experiment [11] deals with AP-2 complex subunit beta (Homo sapiens) (UniProt P63010). In words: beta-arrestin/AP2 interaction blockers – biochemical, validation set, GST-AP2 beads, flow cytometry, pilot screen (AID 504541;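 active = inhibition above 54%, about 3 SD of non-fluorescent compounds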;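 note: AP2 carries R879A mutation and is captured from E. coli lysate; bead-bound FITC arrestin peptide fluorescence measuring arrestin peptide binding to AP2; 0% = DMSO wells and 100% = excess unlabeled arrestin peptide control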). The following applies: FITC arrestin peptide, at 10 µM, stronger effect = higher value, AP2 beta2 appendage fragment, R879A mutant.
The nature of experiment [12]: cytosolic pH regulators acting via V-ATPase – S. cerevisiae, pHLuorin, HTS validation (AID 504600; in the data active = response above about 15%;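 note: plate controls were DMSO for no effect and reference compound for full effect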). The following applies: V-ATPase proton transport, at 10 µM, stronger effect = higher value.
Experiment [13] concerns anti-desmoglein-3 scFv antibody binding to human DSG3. In words: blockers of pathogenic pemphigus antibody–desmoglein-3 binding – biochemical, validation compound set, bead-based, flow cytometry, pilot screen (AID 588368;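 active = binding below the plate cutoff, the plate median minus 3 SD, with a reading above zero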;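 note: signal is the median channel fluorescence of bead-bound GFP antibody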). The following applies: Protein G beads, DSG3-Fc, scFv-GFP binding, at 10 µM, stronger effect = lower value.
A short description of experiment [14]: Nile Red efflux blockade in pump-expressing yeast – validation compound set, multiplex, phenotypic, pilot screen (AID 588506;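 active = efflux inhibition above 0.42, the validation set average plus 4 SD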;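 note: Nile Red retained in cells so higher fluorescence means more efflux inhibition; 0 = negative control wells and 1 = enniatin B 25 µM full block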). The following applies: S. cerevisiae pump-expressing triplex, Nile Red efflux flow cytometry; at 10 µM; stronger effect = higher value; the pumps come from Candida albicans.
Experiment [15] deals with ATP-binding cassette sub-family B member 6 (Homo sapiens) (UniProt Q9NP58). In words: blockers of ABCB6-driven porphyrin uptake – K562-ABCB6 cells, flow cytometry, validation set, pilot screen (AID 588550;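 active = inhibition above the screen-wide mean plus 3 SD, about 51%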;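 note: 0% = DMSO wells and 100% = benzethonium chloride 70 µM positive control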). The following applies: K562-ABCB6 porphyrin accumulation, 1 h, at 10 µM, stronger effect = higher value.
A short description of experiment [16]: AML differentiation inducers, ER-HoxA9 marrow cells – cell-based, GFP/MAC1 double positive, flow cytometry, validation set, primary screen (AID 588685;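 active = differentiation response of at least 50%, scaled between solvent and reference control, from cells with both markers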;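 note: compound exposure lasts four days before antibody staining and flow analysis; 0% = DMSO wells and 100% = 5 µM fulvestrant positive control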). The following applies: stronger effect = higher value, normalized: vehicle 0, fulvestrant 100.

Beta-adrenergic receptor kinase 1 (Homo sapiens), sequence (P25098 whole entry, looked up): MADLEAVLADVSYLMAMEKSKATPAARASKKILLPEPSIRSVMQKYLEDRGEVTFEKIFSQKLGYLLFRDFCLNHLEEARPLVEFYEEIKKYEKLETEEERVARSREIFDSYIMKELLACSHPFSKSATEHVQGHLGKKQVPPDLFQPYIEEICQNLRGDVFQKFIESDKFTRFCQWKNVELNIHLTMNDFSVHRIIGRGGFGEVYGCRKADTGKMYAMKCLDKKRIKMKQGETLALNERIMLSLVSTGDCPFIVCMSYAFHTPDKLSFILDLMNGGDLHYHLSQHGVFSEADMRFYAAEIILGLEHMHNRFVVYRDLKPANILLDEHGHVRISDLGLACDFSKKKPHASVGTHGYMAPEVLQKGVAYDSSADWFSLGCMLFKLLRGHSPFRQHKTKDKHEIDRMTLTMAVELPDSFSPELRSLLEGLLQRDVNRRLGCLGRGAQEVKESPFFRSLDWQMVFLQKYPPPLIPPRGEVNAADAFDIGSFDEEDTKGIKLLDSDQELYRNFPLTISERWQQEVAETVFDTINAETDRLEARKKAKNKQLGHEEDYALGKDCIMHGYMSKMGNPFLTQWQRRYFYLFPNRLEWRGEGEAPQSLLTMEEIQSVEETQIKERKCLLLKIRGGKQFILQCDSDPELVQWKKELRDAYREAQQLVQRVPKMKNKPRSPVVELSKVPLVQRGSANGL
Beta-2 adrenergic receptor (Homo sapiens), sequence (P07550 whole entry, looked up): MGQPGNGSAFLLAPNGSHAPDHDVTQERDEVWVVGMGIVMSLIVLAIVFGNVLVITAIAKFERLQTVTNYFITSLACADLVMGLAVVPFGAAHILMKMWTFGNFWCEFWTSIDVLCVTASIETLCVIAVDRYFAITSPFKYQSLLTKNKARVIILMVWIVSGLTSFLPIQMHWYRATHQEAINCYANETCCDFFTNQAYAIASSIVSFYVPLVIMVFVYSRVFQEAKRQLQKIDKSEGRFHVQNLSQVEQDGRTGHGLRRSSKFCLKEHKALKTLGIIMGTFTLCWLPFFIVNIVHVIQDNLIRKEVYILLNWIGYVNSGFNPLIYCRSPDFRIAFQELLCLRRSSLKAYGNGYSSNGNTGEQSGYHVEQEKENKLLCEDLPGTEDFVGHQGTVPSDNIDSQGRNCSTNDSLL
AP-2 complex subunit beta (Homo sapiens), sequence (P63010 whole entry, looked up, the tested form may be a part, one chain of several): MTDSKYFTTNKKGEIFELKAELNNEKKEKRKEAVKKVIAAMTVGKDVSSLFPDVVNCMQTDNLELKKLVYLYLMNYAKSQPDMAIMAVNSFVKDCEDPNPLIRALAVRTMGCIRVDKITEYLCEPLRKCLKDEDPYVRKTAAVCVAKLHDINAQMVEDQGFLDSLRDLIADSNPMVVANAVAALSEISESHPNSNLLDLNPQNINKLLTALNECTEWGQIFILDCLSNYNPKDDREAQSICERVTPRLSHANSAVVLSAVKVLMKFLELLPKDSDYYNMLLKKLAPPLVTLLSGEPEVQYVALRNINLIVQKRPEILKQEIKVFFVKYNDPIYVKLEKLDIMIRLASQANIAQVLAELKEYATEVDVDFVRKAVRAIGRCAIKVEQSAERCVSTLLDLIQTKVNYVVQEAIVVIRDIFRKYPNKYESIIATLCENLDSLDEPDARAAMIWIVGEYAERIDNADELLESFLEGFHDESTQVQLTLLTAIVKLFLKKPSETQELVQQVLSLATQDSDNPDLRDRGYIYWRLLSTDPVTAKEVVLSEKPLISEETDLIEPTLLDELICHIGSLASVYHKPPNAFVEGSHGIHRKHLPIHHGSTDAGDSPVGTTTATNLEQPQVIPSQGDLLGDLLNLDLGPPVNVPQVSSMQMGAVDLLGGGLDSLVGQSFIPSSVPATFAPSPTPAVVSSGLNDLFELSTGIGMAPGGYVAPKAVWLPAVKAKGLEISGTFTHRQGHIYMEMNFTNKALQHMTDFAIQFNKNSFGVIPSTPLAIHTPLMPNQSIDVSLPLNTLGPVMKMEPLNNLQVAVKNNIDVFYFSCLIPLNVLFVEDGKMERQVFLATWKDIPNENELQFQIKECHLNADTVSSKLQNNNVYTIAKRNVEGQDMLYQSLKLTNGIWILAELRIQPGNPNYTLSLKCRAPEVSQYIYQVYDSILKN
ATP-binding cassette sub-family B member 6 (Homo sapiens), sequence (Q9NP58 whole entry, looked up): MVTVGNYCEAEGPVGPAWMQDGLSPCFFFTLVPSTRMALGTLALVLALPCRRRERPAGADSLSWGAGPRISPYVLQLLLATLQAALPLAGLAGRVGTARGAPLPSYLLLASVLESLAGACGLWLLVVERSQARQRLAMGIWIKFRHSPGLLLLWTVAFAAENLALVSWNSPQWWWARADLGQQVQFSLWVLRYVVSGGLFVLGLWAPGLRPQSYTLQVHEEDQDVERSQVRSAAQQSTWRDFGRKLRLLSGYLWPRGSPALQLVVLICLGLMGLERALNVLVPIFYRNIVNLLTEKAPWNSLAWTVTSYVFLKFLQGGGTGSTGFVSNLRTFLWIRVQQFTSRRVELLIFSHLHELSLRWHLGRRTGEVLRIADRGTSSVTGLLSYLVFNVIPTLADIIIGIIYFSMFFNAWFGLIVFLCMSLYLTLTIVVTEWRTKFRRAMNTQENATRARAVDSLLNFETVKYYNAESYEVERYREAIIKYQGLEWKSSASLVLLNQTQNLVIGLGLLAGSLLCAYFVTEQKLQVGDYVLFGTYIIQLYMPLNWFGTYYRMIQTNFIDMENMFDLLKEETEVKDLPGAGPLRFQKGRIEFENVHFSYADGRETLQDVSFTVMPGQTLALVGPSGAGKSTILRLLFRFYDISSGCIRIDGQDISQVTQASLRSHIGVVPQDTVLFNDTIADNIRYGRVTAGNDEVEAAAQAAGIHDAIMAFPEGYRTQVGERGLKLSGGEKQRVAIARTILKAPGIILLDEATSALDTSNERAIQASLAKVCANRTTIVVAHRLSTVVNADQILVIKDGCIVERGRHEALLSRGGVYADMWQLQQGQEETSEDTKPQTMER
Integrin beta-1 (Homo sapiens) + Integrin alpha-4 (Homo sapiens), sequence (P05556 whole entry, looked up): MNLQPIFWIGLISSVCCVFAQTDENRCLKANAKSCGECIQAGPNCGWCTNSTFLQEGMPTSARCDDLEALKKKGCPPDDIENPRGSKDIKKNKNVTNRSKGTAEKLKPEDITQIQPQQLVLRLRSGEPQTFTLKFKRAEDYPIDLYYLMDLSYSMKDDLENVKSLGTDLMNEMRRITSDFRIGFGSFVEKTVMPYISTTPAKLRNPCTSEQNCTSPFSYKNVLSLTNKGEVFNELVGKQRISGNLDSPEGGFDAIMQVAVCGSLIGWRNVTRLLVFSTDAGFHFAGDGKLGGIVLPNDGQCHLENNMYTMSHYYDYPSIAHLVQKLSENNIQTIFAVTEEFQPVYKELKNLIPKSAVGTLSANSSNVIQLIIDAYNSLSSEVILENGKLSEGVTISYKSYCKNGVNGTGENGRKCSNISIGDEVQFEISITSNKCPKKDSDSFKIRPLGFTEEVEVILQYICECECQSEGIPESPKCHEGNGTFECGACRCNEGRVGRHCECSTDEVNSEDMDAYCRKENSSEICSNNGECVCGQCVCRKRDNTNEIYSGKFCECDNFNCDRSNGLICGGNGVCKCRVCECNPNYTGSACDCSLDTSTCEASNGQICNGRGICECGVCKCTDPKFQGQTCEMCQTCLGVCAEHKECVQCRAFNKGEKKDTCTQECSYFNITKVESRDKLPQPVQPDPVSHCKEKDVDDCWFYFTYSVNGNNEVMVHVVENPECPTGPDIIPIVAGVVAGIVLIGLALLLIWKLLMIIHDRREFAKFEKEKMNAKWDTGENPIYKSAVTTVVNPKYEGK
Integrin beta-1 (Homo sapiens) + Integrin alpha-4 (Homo sapiens), sequence (P13612 whole entry, looked up): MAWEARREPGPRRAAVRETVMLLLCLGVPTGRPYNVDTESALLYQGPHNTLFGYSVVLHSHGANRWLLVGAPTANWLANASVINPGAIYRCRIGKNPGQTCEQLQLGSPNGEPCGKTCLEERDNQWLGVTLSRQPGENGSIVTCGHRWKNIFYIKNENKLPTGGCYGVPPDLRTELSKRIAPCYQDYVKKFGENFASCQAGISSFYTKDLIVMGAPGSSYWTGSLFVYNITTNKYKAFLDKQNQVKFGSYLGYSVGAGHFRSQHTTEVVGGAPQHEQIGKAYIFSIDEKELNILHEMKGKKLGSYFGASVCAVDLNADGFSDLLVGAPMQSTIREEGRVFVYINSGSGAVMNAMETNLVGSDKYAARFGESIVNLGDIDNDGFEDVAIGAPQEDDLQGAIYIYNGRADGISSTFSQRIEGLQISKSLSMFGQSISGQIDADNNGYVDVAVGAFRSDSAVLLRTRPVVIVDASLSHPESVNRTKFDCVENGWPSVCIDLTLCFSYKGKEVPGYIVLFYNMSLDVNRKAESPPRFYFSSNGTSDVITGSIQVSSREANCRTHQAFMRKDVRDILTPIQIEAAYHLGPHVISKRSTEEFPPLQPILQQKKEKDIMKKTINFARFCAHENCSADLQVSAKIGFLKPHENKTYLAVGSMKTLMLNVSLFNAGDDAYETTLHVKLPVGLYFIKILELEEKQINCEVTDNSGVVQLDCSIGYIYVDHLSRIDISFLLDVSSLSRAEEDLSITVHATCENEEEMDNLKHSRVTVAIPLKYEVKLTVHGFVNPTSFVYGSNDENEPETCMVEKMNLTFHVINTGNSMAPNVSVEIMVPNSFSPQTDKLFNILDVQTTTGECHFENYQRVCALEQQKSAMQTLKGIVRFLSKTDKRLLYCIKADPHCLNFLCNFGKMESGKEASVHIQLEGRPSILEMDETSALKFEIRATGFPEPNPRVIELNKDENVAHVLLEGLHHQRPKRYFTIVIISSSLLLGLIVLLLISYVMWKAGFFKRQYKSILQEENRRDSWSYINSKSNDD

By inhibition is commonly meant the drop in the measured response relative to a control, in per cent. For `CC(=O)Oc1ccc2c(=O)c(Oc3ccccc3[N+](=O)[O-])coc2c1`, the percent of DMSO control GFP in experiment [1] was 99.8% (inactive). Further, the GFP response vs DMSO in experiment [2] is 131% (inactive); in experiment [4], 78.7% (inactive). Further, in experiment [3], the percent response of DMSO control was 111% (inactive). For the same compound, the GFP response, % of DMSO in experiment [5] is 95.6% (inactive). Also, the double positive events in experiment [6] is 60.6%. For the same compound, the vesicle binding response in experiment [6] is 188% (inactive). The inhibition in experiment [7] is -0.33% (inactive); in experiment [11] it was -1.47% (inactive); in [15] it was -4% (inactive). Besides, the superoxide response (% of plate) in [8] is 121% (inactive). Besides, in experiment [9], the aptamer binding inhibition was 3% (inactive). Further, the values for the response in experiment [10] and in experiment [12] were -4.04% (inactive) and 0.8% (inactive), respectively. In addition, in [13], the binding (% of control) is 101% (inactive). For the same compound, the efflux inhibition (fraction of control) in [14] was -0.06 (inactive). In experiment [16], the differentiation response was 0% (inactive).
On to `Cc1ccc(-c2nnc(-c3ccc4c(c3)OCO4)o2)cc1`, for which the percent of DMSO control GFP in experiment [1] was 103% (inactive). Further, the results for the GFP response vs DMSO in experiment [2] and in experiment [4] were 106% (inactive) and 121% (inactive), respectively. In addition, the percent response of DMSO control in experiment [3] is 109% (inactive). Besides, the GFP response, % of DMSO in experiment [5] is 115% (inactive). Also, the double positive events in experiment [6] was 57.9%. In addition, the vesicle binding response in experiment [6] is 165% (inactive). The figures for the inhibition in [7], in experiment [11] and in experiment [15] were -2.82% (inactive), 6.09% (inactive) and 2% (inactive), respectively. For the same compound, the superoxide response (% of plate) in [8] is 98.9% (inactive). Moreover, in [9], the aptamer binding inhibition was -7% (inactive). Moreover, the results for the response in experiment [10] and in experiment [12] were -16.4% (inactive) and 2.28% (inactive), respectively. For the same compound, the binding (% of control) in experiment [13] is 99.9% (inactive). Further, the efflux inhibition (fraction of control) in experiment [14] is 0.04 (inactive). The differentiation response in [16] is -0.06% (inactive).
As to `O=C(CCC(=O)NCCO)NCCO`, in [1], the percent of DMSO control GFP is 101% (inactive). The GFP response vs DMSO was 104% (inactive) in experiment [2] and 108% (inactive) in experiment [4]. Further, the percent response of DMSO control in experiment [3] was 97.7% (inactive). In addition, the GFP response, % of DMSO in experiment [5] was 111% (inactive). This compound also came in with a double positive events in experiment [6] of 61.3%. Also, in [6], the vesicle binding response was 174% (inactive). Further, the inhibition in experiment [7] is -1.12% (inactive); in [11] it was -1.09% (inactive); in experiment [15], 2% (inactive). The superoxide response (% of plate) in experiment [8] was 95.4% (inactive). In addition, in experiment [9], the aptamer binding inhibition is 7% (inactive). For the same compound, the response in [10] is -19.9% (inactive); in experiment [12] it was -3.85% (inactive). Moreover, the binding (% of control) in experiment [13] is 100% (inactive). In addition, in [14], the efflux inhibition (fraction of control) is 0.04 (inactive). In addition, in experiment [16], the differentiation response is -1.05% (inactive).
As to `CN1CCN(CC/C=C2/c3ccccc3Sc3ccc(S(=O)(=O)N(C)C)cc32)CC1`, in experiment [1], the percent of DMSO control GFP is 102% (inactive). Also, the GFP response vs DMSO in [2] and in experiment [4] was 109% (inactive) throughout. For the same compound, the percent response of DMSO control in experiment [3] was 94.5% (inactive). In experiment [5], the GFP response, % of DMSO is 94.8% (inactive). The compound also returned a double positive events in [6] of 68.4%. Besides, the vesicle binding response in [6] was 202% (inactive). Moreover, the inhibition in [7] was 23% (inactive); in experiment [11], -4.59% (inactive); in experiment [15] it was 28% (inactive). Besides, the superoxide response (% of plate) in experiment [8] is 86% (inactive). For the same compound, the aptamer binding inhibition in experiment [9] was 4% (inactive). For the same compound, the response in [10] was -1.99% (inactive); in [12], 11% (inactive). For the same compound, the binding (% of control) in experiment [13] is 84.3% (inactive). The efflux inhibition (fraction of control) in experiment [14] was 0.02 (inactive). For the same compound, in [16], the differentiation response was -13.3% (inactive).
`CC1Cc2ccccc2N1NC(=O)c1ccc(Cl)c(S(N)(=O)=O)c1` (stereo not given): the percent of DMSO control GFP in experiment [1] was 105% (inactive). Further, the GFP response vs DMSO is 103% (inactive) in experiment [2] and 106% (inactive) in experiment [4]. In [3], the percent response of DMSO control was 105% (inactive). Besides, the GFP response, % of DMSO in experiment [5] was 114% (inactive). This compound displayed a double positive events in [6] of 41.4%. In addition, in experiment [6], the vesicle binding response is 19.9% (active). The inhibition in experiment [7] was 3.14% (inactive); in [11], 7.39% (inactive); in experiment [15] it was 7% (inactive). For the same compound, the superoxide response (% of plate) in [8] is 99.9% (inactive). For the same compound, the aptamer binding inhibition in [9] is 1% (inactive). In addition, the response in experiment [10] was -28.6% (inactive); in experiment [12] it was 2.79% (inactive). For the same compound, in experiment [13], the binding (% of control) is 99.5% (inactive). Further, the efflux inhibition (fraction of control) in experiment [14] was 0.04 (inactive). The differentiation response in [16] is 11.8% (inactive).
